Unmarked numbers belong to inactive results. The source made the active and inactive calls.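 The calls were made as follows: active = inhibition above 50%; inactive = the rest.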
Test: HepG2 cytotoxicity, primary screen, cytotoxicity control for P. falciparum antimalarial project, cell-based, ATP luminescence (AID 2303);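 also: 0% = DMSO wells and 100% = digitonin-killed cells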
Details: HepG2 viability, 24-48 h, at 10 µM, hits give high values

| SMILES | inhibition |
| --- | --- |
| O[C@@H](c1ccccc1)[C@@H]1CN(Cc2ccccc2)CC[C@@]1(O)c1ccccc1 | 4% |
| CC(NC(=O)c1ccc(O)c(-c2ccc(Cl)c(Cl)c2)c1)C(=O)NCCN1CCCCC1 (stereo unspecified) | -2% |
| CCCC(=O)Nc1ccc(OCCCCN(CC(C)(C)C)c2ccc(C#N)c(C(F)(F)F)c2)cc1 | 9% |
| O=C(Nc1ccc2nc3n(c(=O)c2c1)CCCCC3)C(=O)N1CCC(Cc2ccccc2)CC1 | 12% |
| CCCC(C)NC(=O)[C@H](CC1CCCCC1)NC(=O)c1ccc(O)c(-c2ccc(OC)cc2)c1 (stereo partly specified) | 3% |
| Cc1cccc(-c2cc3cc(Nc4ccnc5cc(-c6nccs6)ccc45)ccc3[nH]2)c1 | 0% |
| CCCc1cc(Cc2cnc(N)nc2N)cc(CCC)c1OCCCCC(=O)OC | -7% |
| CCN(CCCN1CCCCC1)c1cc(C)nc(Nc2cc(F)cc(F)c2)n1 | 15% |
| CC(C)(Oc1c(C2CCN(CCCCNC(=O)c3ccc(-c4ccc(Cl)cc4)cc3)CC2)ccc2c1CCCC2)C(N)=O | 100% (active) |
| CCOc1cc(C)c(C2CCN(CCCCNC(=O)c3ccc(NC(=O)c4ccc(Cl)cc4)cc3)CC2)cc1C | 10% |
| Cc1nc(C)c(CC(=O)Nc2ccc(-c3cccc(-c4nc5c(C)cccc5[nH]4)c3)cc2)s1 | 41% |
| Cn1nc(C(F)(F)F)c(-c2ccc(F)cc2)c1NC(=O)Nc1ccccc1 | 3% |
| CC(C)Cn1c(N)cc(=O)n(C)c1=O | 3% |
| O=C(Cn1c(CCc2cccc(F)c2F)nc(=O)c2ccccc21)N(CCCN1CCCCC1)Cc1ccc(-c2ccc(C(F)(F)F)cc2)cc1 | 100% (active) |
| CCOc1cc(C)ccc1C1CCN(CCCCNC(=O)c2nc(-c3ccc(C(F)(F)F)cc3)[nH]c2C)CC1 | 30% |
| Cc1sc2nc(CN3CCCC3)nc(-n3c(NCCO)nc4ccccc43)c2c1C | 19% |
| Fc1cccc(CNc2ncc(-c3ccsc3)c(-c3nccs3)n2)c1 | 15% |
| O=C(/C=C/c1ccc(Cl)c(Cl)c1)NCCCCCCN1CCCN(C(=O)Nc2ccc(F)c(Cl)c2)CC1 | 30% |

| SMILES | inhibition |
| --- | --- |
| Cc1ccc(C(=O)N2CCN(Cc3nccs3)CC2)cc1 | -6% |
| O=C(c1ccccc1)N(Cc1ccccc1-c1ccc(CNCCc2ccccc2)cc1)C1CCN(Cc2ccccc2)CC1 | 95% (active) |
| CC(=O)N(C)c1cccc(C(=O)Nc2cccc(-c3ccc(-c4nc5ccc(C(F)(F)F)cc5[nH]4)cc3)c2)c1 | 63% (active) |
| Nc1nc(N)c2c(ccc3c2ccn3CCCC2CCCNC2)n1 (stereo unspecified) | 67% (active) |
| COc1cc(C(C)C)nc2ccc(NC(=O)c3ccc(C(=O)Nc4ccc5nc(C(C)C)cc(OC)c5c4)cc3)cc12 | 39% |
| COc1cccc(C(=O)[C@H]2C[C@@H]2CN(C)CC(O)c2cc(C)c(OC)cc2C)c1 (stereo partly specified) | 8% |
| Cc1sc(C)c(CNCCCNc2cc(=O)c3ccccc3[nH]2)c1Br | -4% |
| CC(C)Cn1cc(C2CCN(CCN3CCC(CNC(=O)c4ccc(NC(=O)c5cc(Cl)cc(Cl)c5)cc4)CC3)CC2)c2ccccc21 | 53% (active) |
| CC(C)c1sc(-c2ccc(C(C)(C)C)cc2)nc1C(=O)NCCCN1CCCC1=O | -2% |
| COC(=O)C(C)(C)Cc1c(SC(C)(C)C)c2cc(C(C)C)ccc2n1Cc1ccc(Cl)cc1 | -9% |
| COc1cc(/C=C/C(=O)NCC(CCNc2cc(=O)c3ccccc3[nH]2)NCc2cc(Br)cc(Br)c2)cc(OC)c1 (stereo unspecified) | -11% |
| CCC(C)CN1C(=O)C(c2ccccc2)(c2ccccc2)N=C1N (stereo unspecified) | 11% |
| CCOc1ccc(-c2nonc2NC(=O)c2ccccc2Cl)cc1OCC | 3% |
| Cc1noc(C)c1-c1cccc(CNCc2ccc(-c3cccc(-c4nc5ccc(C(F)(F)F)cc5[nH]4)c3)cc2)c1 | 37% |
| COc1c(C2CCN(CCCCNC(=O)c3cc(-c4ccc(C#N)cc4)n[nH]3)CC2)ccc2c1CCCC2 | 36% |
| COc1ccc2nccc(NC(=O)N3CCC(NCCOc4cc(F)cc(F)c4)CC3)c2n1 | 14% |
| CC(=O)c1cc(N2CCCC2)ccc1N | 1% |
| C=C(C)Cn1cc(C2CCN(CCN3CCC(CNC(=O)c4ccc(-c5ccc(C#N)cc5)cc4)CC3)CC2)c2ccccc21 | 64% (active) |
